ChEMBL document CHEMBL4513216, “Probing the Open Global Health Chemical Diversity Library for Multistage-Active Starting Points for Next-Generation Antimalarials” (ACS Infect Dis, 2020)
About 2,700 (4%) of roughly 68,000 compounds showed an effect of 50% or more. The sample as a whole holds a higher share of strong results than the screen did.

The compounds below were run on Plasmodium berghei (assay: Screen against P. berghei liver stage (PbLuc), transformed with Luciferase, at 2uM). Details: tested at 2 uM.
Type: functional, HepG2

Row | Structure (SMILES) | INHIBITION [%]
1 | CN(C)C(=O)N1CC[C@@H](O)[C@@H]1Cc1ccccc1 | 48.52
2 | CCN1CCN(C(=O)c2ccc(=O)n(C)c2)c2ccccc21 | -22.63
3 | CN(C)C(=O)[C@@H]1C[C@@H]2CCN(Cc3ccncc3)C[C@@H]2O1 | 37.6
4 | OCCN1CC2(CCN(c3ccccc3)C2)C1 | -55.62
5 | COCc1nnc(-c2cccc(C(=O)N(C(C)C)C3CCC3)c2)o1 | 21.97
6 | CNC(=O)C1CCN(Cc2cc3c(cc2O)CCC3)CC1 | -23.73
7 | O=C(c1ccsc1)N1CCN2C[C@H](OCc3cccnc3)C[C@H]2C1 | 16.22
8 | Nc1ncc(-c2ccc(C(F)(F)F)cc2)c(C2CCCNC2)n1 (configuration not stated) | -10.58
9 | O=C(O)c1ccccc1-n1cnc(CN2CCc3ccccc32)c1 | -26.26
10 | CCOCC(O)CN1CCN(C(=O)CC(C)C)CC1 (configuration not stated) | -38.96
11 | CCN1CCN(CC(O)c2ccc(F)cc2)CC1 (configuration not stated) | -5.15
12 | COCC(=O)N1CCCCC1c1ccnc(Nc2ncc(C)s2)n1 (configuration not stated) | 60.74
13 | COc1cccc2c1N(C(=O)c1ccc(C)nc1)CCC2 | 0.79
14 | COc1ccc(Cl)cc1CN(CC(N)=O)C(C)C | 50.46
15 | Cc1nn(C)cc1CNCc1ccc(N(C)C)cc1 | 8.09
16 | CSCC(=O)N1CCCC(n2ccnc2C(C)C)C1 (configuration not stated) | -47.97
17 | Cn1cc(C(=O)CC2CCCN2C(=O)c2ccc(Cl)cn2)cn1 (configuration not stated) | 24.55
18 | Cc1ccnc(C2(C)CCCN2S(=O)(=O)c2cccnc2)n1 (configuration not stated) | -0.7
19 | CCC(Cn1ccc2[nH]c(=O)c(C#N)cc2c1=O)OC (configuration not stated) | 0.03
20 | NS(=O)(=O)c1cnn(CCC(=O)N(Cc2ccccc2)C2CC2)c1 | -102.2
21 | CN(Cc1cc(C(C)(C)C)n[nH]1)Cc1c[nH]nc1-c1ccc(F)cc1 | 50.31
22 | Nc1c(N2CCOCC2)ncnc1N1CCOCC1 | -18.65

Row | Structure (SMILES) | INHIBITION [%]
23 | COCCCNC1CCCN(c2ccc(C)nn2)C1 (configuration not stated) | -73.41
24 | CCN1CCCC1CNC(=O)c1cc(COc2cccc(F)c2)[nH]n1 (configuration not stated) | 21.67
25 | O=C(CN1C=Nc2ccccc2S1(=O)=O)NCCc1cccs1 | 6.12
26 | O=C(CC1CC1)N[C@@H]1CN(Cc2ccco2)C[C@@H]2CCCO[C@@H]21 | 52.55
27 | Cc1cnn(C2CCCN(C(=O)c3ccn(C)c(=O)c3)C2)c1 (configuration not stated) | 16.51
28 | CN(Cc1ccc(Cl)s1)C(=O)c1ccccc1OCC(N)=O | 54.75
29 | Nc1cc(N2CCCC(COc3ccc(F)cc3)C2)ncn1 (configuration not stated) | 42.11
30 | CN(Cc1cnn(C)c1)C(=O)C(c1ccccc1)N1CCSCC1 (configuration not stated) | 0.21
31 | COc1ccccc1[C@@H]1CN(Cc2c(C)noc2C)C[C@H]1C(=O)O | 68.39
32 | CC(C)c1noc(C(C)N2CCN(Cc3nnc(C4CC4)o3)CC2)n1 (configuration not stated) | 58.52
33 | CN(Cc1cccnc1)[C@@H]1CN(C(=O)c2ccno2)[C@@H]2CCCO[C@H]12 | -7.88
34 | COc1ccccc1C(=O)Nc1ccc(OC2CCN(C)CC2)cc1 | 56.93
35 | COc1cccc(-c2noc3c2CN(c2ncnc4c2CCC4)CC3)c1 | 62.51
36 | Cc1nnc2ccc(OCCNS(C)(=O)=O)nn12 | -26.08
37 | O=C(NCCn1ccnc1)N1CCN(Cc2ccco2)CC1 | 54.28
38 | Cc1cc(C)nc(N2CCC(Cn3cc(C(N)=O)cn3)CC2)n1 | 0.93
39 | CC(=O)N(C)CC(=O)NC(C)c1ccc(OCCC(C)C)cc1 (configuration not stated) | 29.41
40 | CO[C@@H]1CCC[C@@H](NC(=O)C(C)(C)c2cccc(F)c2)[C@H]1O | -21.9
41 | N#Cc1cccc(CN2CC3(CCCCN3c3cccnc3)CC2=O)c1 (configuration not stated) | 12.57
42 | COC(=O)c1cc(OCC2CCC2)cc(C(=O)N[C@@H]2CCCNC2)c1 | -28.09
43 | COc1cc(CNCCn2cc(C)cn2)c2c(c1)CC(C)O2 (configuration not stated) | -11.26
44 | Cc1cnn(CC2CCCN2C(=O)c2ccc3[nH]c(=O)[nH]c3c2)c1 (configuration not stated) | -73.25

Row | Structure (SMILES) | INHIBITION [%]
45 | Cc1nc(N2CCN3CCCCC3C2)nc2cc(S(C)(=O)=O)ccc12 (configuration not stated) | -15.11
46 | Fc1ccc(NCc2ncc[nH]2)cc1Br | 56.21
47 | O=S(=O)(c1ccc(Cl)s1)N1CCCn2ncnc21 | -49.84
48 | O=c1c(NCCNCCO)c(N2CCN(c3ccccc3)CC2)c1=O | -11.72
49 | CCC(=O)NCC(=O)NC(C)c1ccc(OCCC(C)C)cc1 (configuration not stated) | -14.65
50 | Cc1nccc(C(=O)N2CCCN(Cc3cnn(C(C)C)c3)CC2)n1 | 16.6
51 | COCC(=O)N1CCC(c2ccc(OC)cc2)C1 (configuration not stated) | 56.21
52 | c1cncc(C2CC3(CCN(c4cnccn4)CC3)c3ccccc32)c1 (configuration not stated) | -8.91
53 | CC(=O)Nc1nc(C(=O)N2CCCC(n3ccnc3)C2)cs1 (configuration not stated) | 18.46
54 | COc1ccsc1C(=O)N1CCCC1c1c(C)nn(C)c1OC (configuration not stated) | -11.31
55 | COc1ccc2c(c1)nc1n2[C@@H](CNCc2nccs2)COC1 | 24.42
56 | Cn1cnc2ccc(NC(=O)CCCn3cccn3)cc2c1=O | 25.61
57 | COCc1cn(C2CCN(C(=O)Cc3ccsc3)CC2)nn1 | 53.98
58 | Cc1ccc(N2CC[C@H]3CN(C(=O)c4ccn(C)n4)C[C@H]3C2)nn1 | -32.66
59 | CC(C)c1cc(N[C@H](C(N)=O)C(C)C)n2nccc2n1 | -48.3
60 | Cc1nnc(N2CC[C@@H](OCC3CC3)[C@@H](Cc3ccccc3)C2)s1 | 1.74
61 | CCCc1cc(NCCCC2CCOC2)n2nccc2n1 (configuration not stated) | 26.35
62 | Cc1ccc(CN2CC[C@H](c3nc4cccc(C(N)=O)c4[nH]3)C2)cc1 | 23.26
63 | CCCOc1ccc(CNC(=O)N2CCC(C(N)=O)C2)cc1 (configuration not stated) | 76.69
64 | COCCN1C[C@@H]2[C@@H](OC)CCN(Cc3ccsc3)[C@@H]2C1 | 20.91
65 | Cc1cc(C(F)(F)F)nc(CNC(=O)C2CCCCCN2C)n1 (configuration not stated) | 20.77
66 | COCC(NC(=O)c1cc(NC(C)=O)ccc1Cl)c1ccnn1C (configuration not stated) | 21.97

Row | Structure (SMILES) | INHIBITION [%]
67 | c1cc(CN2CCC3(CC2)COC(COCC2CC2)C3)cs1 (configuration not stated) | -9.14
68 | CNc1cc(C2CCCN2C(=O)c2ccc3oc(=O)n(C)c3c2)ccn1 (configuration not stated) | 11.71
69 | CCOc1c(OC)cc(C=Cc2ncc(C(=O)NC)s2)cc1OC | 39.56
70 | Cc1ccc(C(=O)N2CCN(C(=O)Nc3ccccn3)CC2)o1 | 60.93
71 | NCC(c1ccc(Cl)cc1)N1CCc2sccc2C1 (configuration not stated) | -5.59
72 | O=C(c1ccncc1)N1CCCn2c(CN3CCCC3)nnc2C1 | 23.14
73 | CC1(C)[C@@H]2CC=C(CN3CCCn4nc(C(=O)O)cc4C3)[C@H]1C2 | -17.07
74 | CCN1CCN(C(=O)c2[nH]c3ccccc3c2Cl)[C@H]2CS(=O)(=O)C[C@H]21 | 25.65
75 | CCOC(=O)C1(Cc2ccccc2-c2ccccc2OC)CCNCC1 | 29.68
76 | O=C1CC(c2ccc(Cl)c(Cl)c2)c2c(n3ccsc3nc2=O)N1 (configuration not stated) | 24.44
77 | CCC1CN(C(=O)c2csc3nc(-c4ccc(Cl)cc4)cn23)CCN1 (configuration not stated) | 22.83
78 | O=C(O)c1cc(-c2cc[nH]n2)cc(S(=O)(=O)N2CCCCCC2)c1 | 23.17
79 | Cc1ccc2nc(C3CCCN3Cc3csc(C)n3)[nH]c2c1 (configuration not stated) | 29.53
80 | COc1ccc(CN2CCN(C3CCc4ccccc4C3)CC2)cc1O (configuration not stated) | 59.48
81 | CCCc1nc(NCc2c(C)nn(CCC)c2C)c2cnn(C)c2n1 | 32.53
82 | CN(CCCN1CCCC1)[C@@H]1c2ccccc2C2(CCNCC2)[C@H]1O | 9.18
83 | COCCN1CCc2cc(C(=O)NC(C)C)c(NCC(C)C)nc2CC1 | 42.15
84 | COCc1cccc(NC(C(N)=O)c2ccc(Br)cc2)c1 (configuration not stated) | 0.53
85 | CCN(CC)CC1CN(Cc2ccc(C)s2)Cc2nccn2C1 (configuration not stated) | -0.18
86 | O=C(Cc1ccccn1)N1CCc2ncnc(N3CCCC3)c2CC1 | -3.19
87 | CCCNC(=O)c1cc2c(c3ccccc3n2C)n1C(=O)N(C)C | -15.3
88 | Cc1ccc(OC2CCN(S(=O)(=O)N(C)C)CC2)nc1 | 15.75

Row | Structure (SMILES) | INHIBITION [%]
89 | Cc1cccc(CN2C[C@@H]3CN(C(=O)C4CC=CC4)C[C@@H]3C2=O)n1 | 54.01
90 | CC(C)(C)Oc1ccccc1CNC(=O)C1CCCOC1 (configuration not stated) | 52.98
91 | CN(Cc1ccncc1)C1CC2(CCN(c3ncccn3)CC2)C1 | 36.48
92 | CCN(CC)c1nc(Nc2cccc(C(=O)O)c2)nc2ccccc12 | 22.51
93 | N#Cc1cccc(CNC(=O)NC2CCN(CC(F)F)CC2)c1 | 67.51
94 | O=C(Cc1cccs1)NCC1COCc2c(-c3ccoc3)nnn2C1 (configuration not stated) | 24.34
95 | COc1ccc(F)c(CN2CCCC(O)(CNCC(C)(C)C)C2=O)c1 (configuration not stated) | 70.81
96 | Cc1nc(C)c(CC(=O)N2C[C@@H](C(=O)O)[C@H](c3ccncc3)C2)s1 | 56.78
97 | COc1cccc(NC(=O)NCc2cnn(C)c2)c1 | 7.33
98 | COC(=O)C(NC(=O)CC(C)C)c1cc(F)ccc1F (configuration not stated) | 29.12
99 | Cc1cc(C)c(CNC(=O)C(C)Oc2ccccc2C#N)c(=O)[nH]1 (configuration not stated) | 35.43
100 | CN(Cc1cccc2ncccc12)C(=O)CCC(F)(F)F | -22.2
101 | Cc1nn(C)c(C)c1C1CCCN1C(=O)c1ccc(C(N)=O)cn1 (configuration not stated) | -27.71
102 | COc1cccc(C(=O)N2CC[C@@H]3[C@H](CC2)N(C)CCS3(=O)=O)c1 | -14.21
103 | CCN(CCOC)C(=O)c1cc(COc2ccc3c(c2)CCCC3)on1 | 29.89
104 | CC(NC(=O)CCCOc1ccccc1Cl)c1ccncc1 (configuration not stated) | -37.84
105 | CC(C)N(CCC#N)C(=O)c1cnc(-c2ccc3c(c2)OCO3)s1 | 37.87
106 | CC(C)N(C)Cc1cc(=O)n2c(n1)CN(C(=O)c1cnccn1)CCC2 | -14.64
107 | Cc1nc(N2CCN(C(=O)c3ccco3)CC2)c2c(n1)c(C)nn2C | 1.77
